The results in this text go back to PubChem BioAssay.

Test [1] in a line: resazurin metabolic signal in HepG2 cells – cell-based, resazurin fluorescence, 24 h, PK04 Diversity Set, profiling panel (AID 1172). Also: test concentration not given here. As to conditions: HepG2 viability, higher = more signal.
The nature of test [2]: budding yeast growth changes without added modifier – OD600, strain BY4716, 24 h, basal condition, primary screen (AID 1173). As to conditions: S. cerevisiae BY4716 growth, OD600, 24 h; higher = more signal, called active from +8 up or from −8 down.
Test [3] in a line: viability profiling in MM1S myeloma cells – cell-based, resazurin fluorescence, basal, 24 h, PK04 Diversity Set, profiling panel (AID 1174). Also: test concentration not given here. To be noted: higher = more signal, called active from +8 up or from −8 down.
The target in test [4] is Dihydroorotate dehydrogenase (quinone), mitochondrial (Plasmodium falciparum (isolate 3D7)) (UniProt Q08210). Description: inhibition of P. falciparum DHODH – biochemical, C-terminal His tag, absorbance 600 nm, primary screen (AID 1175).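 Also: recombinant parasite enzyme with a five histidine tag at its C terminus; test concentration not given here.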 As to conditions: PfDHODH enzyme, DCIP absorbance 600 nm; higher = more signal, called active from +8 up or from −8 down.
Test [5] is described as follows: inhibition of PAO1 biofilm formation – strain PAO1, LB-PBS medium, absorbance 600 nm, primary screen (AID 1176). Also: test concentration not given here. As to conditions: P. aeruginosa PAO1 growth/biofilm, A600, 12 h; higher = more signal.
Test [6] is described as follows: growth modulation of vineyard yeast isolate – strain RM11-1a, OD600, basal, 24 h, primary screen (AID 1177).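 Also: cultures grown under basal conditions with no added stressor; test concentration not given here.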 As to conditions: S. cerevisiae RM11-1a growth, OD600, 24 h; higher = more signal, called active from +8 up or from −8 down.
A short description of test [7]: growth of efflux-deficient E. coli DRC39 – strain DRC39, OD650, 24 h, E. coli filamentation inducers, primary screen (AID 1178).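 Also: growth measured as culture turbidity by optical density at 650 nm; test concentration not given here.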 As to conditions: E. coli DRC39 acrAB, higher = more signal, called active from +8 up or from −8 down.
Test [8] in a line: growth of efflux-deficient E. coli DRC39 – strain DRC39, OD650, 48 h, E. coli filamentation inducers, primary screen (AID 1179).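 Also: screen aims at cell division blockers that make cells filament.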 To be noted: E. coli DRC39 delta-acrAB growth, higher = more signal, called active from +8 up or from −8 down.
A short description of test [9]: viability profiling in RPMI8226 myeloma cells – cell-based, resazurin fluorescence, basal, 24 h, PK04 Diversity Set, profiling panel (AID 1180).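 Also: RPMI8826 multiple myeloma cell line at 5000 cells per well; test concentration not given here.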 To be noted: higher = more signal.
Test [10] concerns the target E3 ubiquitin-protein ligase XIAP (Homo sapiens) (UniProt P98170). Kind of test: small molecules binding XIAP protein – biophysical, small-molecule microarray, fluorescence 635 nm, primary screen (AID 1181).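 Also: score merges 667 nm emission and signal to noise over triplicate slides.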 As to conditions: higher = more signal.

Calls of active or inactive are those of the source. Unless noted, no rule for the calls is given here.

Dihydroorotate dehydrogenase (quinone), mitochondrial (Plasmodium falciparum (isolate 3D7)), sequence (Q08210 whole entry, looked up): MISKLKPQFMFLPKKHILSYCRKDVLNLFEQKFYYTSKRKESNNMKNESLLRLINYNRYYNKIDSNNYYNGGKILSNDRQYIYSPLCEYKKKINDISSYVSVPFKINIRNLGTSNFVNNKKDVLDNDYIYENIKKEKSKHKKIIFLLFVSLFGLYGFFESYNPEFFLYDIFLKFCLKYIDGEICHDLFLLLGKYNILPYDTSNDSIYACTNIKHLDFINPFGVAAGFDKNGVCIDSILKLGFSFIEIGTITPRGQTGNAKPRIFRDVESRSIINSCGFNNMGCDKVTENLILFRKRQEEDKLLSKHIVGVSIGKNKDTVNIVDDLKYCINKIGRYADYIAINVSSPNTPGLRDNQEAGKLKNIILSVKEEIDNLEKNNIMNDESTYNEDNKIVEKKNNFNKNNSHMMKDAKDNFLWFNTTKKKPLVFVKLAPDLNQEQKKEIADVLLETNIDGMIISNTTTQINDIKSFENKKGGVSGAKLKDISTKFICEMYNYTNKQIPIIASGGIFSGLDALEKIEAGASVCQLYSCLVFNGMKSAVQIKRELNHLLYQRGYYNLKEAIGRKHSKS
E3 ubiquitin-protein ligase XIAP (Homo sapiens), sequence (P98170 whole entry, looked up): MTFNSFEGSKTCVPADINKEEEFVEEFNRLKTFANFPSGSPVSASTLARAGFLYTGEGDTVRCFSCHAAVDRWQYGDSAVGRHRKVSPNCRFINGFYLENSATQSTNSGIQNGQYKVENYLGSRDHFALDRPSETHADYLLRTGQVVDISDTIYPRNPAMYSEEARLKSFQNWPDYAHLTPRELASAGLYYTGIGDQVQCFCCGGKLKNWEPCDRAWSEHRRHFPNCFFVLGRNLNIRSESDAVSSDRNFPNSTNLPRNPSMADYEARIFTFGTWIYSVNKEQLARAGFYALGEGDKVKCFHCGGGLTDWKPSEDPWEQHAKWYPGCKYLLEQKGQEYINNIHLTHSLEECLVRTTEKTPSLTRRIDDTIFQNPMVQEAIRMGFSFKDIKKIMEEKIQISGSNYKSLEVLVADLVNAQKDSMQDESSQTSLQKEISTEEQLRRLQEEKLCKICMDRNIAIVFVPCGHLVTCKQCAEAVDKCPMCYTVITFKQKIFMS

In the case of `COC(=O)[C@@]1(Cc2ccc(OC)cc2)[C@H]2c3cc(C(=O)N(C)C)n(Cc4ccccc4)c3C[C@H]2CN1C(=O)c1ccccc1`, the z-score is 2.31 in [1]; -0.373 (inactive) in test [2]; -1.15 (inactive) in test [3]; 0.756 (inactive) in test [5]; 0.692 (inactive) in test [6]; 0.111 (inactive) in test [7]. In addition, the values for the z-score in test [8] and in test [9] were 0.892 (inactive) and -1.66, respectively. The composite z-score in test [4] was 0.171 (inactive); in [10] it was 0.0791.
As to `COC(=O)[C@H](Cc1ccccc1)N1CC(/C=C/C2CC2)=C[C@@H]1[C@@H](O)Cc1ccccc1`, the z-score in [1] is 1.09; in test [2], -2.65 (inactive); in test [3] it was -2.24 (inactive); in test [5], 0.294 (inactive); in test [6], 0.385 (inactive); in [7] it was 0.461 (inactive). Also, the z-score in test [8] is 0.658 (inactive); in [9], -0.277. Moreover, the composite z-score in test [4] was 0.114 (inactive); in test [10], -0.0414.
`C[C@]1(C(=O)O)c2ccccc2C(=O)N(Cc2ccccc2)[C@H]1c1ccc(CO)cc1`: the z-score in test [1] was 0.244; in test [2], 0.451 (inactive); in [3] it was 0.936 (inactive); in test [5] it was -0.633 (inactive); in test [6], 1.91 (inactive); in test [7] it was -0.0256 (inactive). Besides, the z-score in [8] was -0.373 (inactive); in [9], 0.988. Also, the composite z-score in test [4] was 0.798 (inactive); in [10], 0.013.
Turning to `CC(C)N1CC=CC23O[C@@H]4C=CCOC(=O)[C@@H]4[C@H]2C(=O)N(C(C)CO)[C@@H]3C1=O` (stereo not given in full), the z-score in [1] was 0.629; in [2], 0.433 (inactive); in test [3], 0.273 (inactive); in test [5] it was 0.578 (inactive); in test [6], -0.603 (inactive); in test [7], 0.17 (inactive). Further, the z-score in test [8] was -0.155 (inactive); in test [9], 0.0803. Further, the composite z-score was -0.218 (inactive) in test [4] and 0.226 in test [10].
In the case of `CCCCN1CC=CC23O[C@@H]4C=CCOC(=O)[C@@H]4[C@H]2C(=O)N(C(C)CO)[C@@H]3C1=O` (stereo not given in full), the z-score in test [1] was -0.0023; in test [2], 0.15 (inactive); in [3], -0.536 (inactive); in test [5], -0.456 (inactive); in test [6], -0.938 (inactive); in test [7], -0.338 (inactive). Further, the z-score in test [8] is -0.478 (inactive); in test [9], -0.784. Further, the values for the composite z-score in test [4] and in test [10] were -1.49 (inactive) and -0.0525, respectively.
Take `C=C[C@@H](C)[C@H](OC(=O)Nc1ccc(SC)cc1)c1ccc(OCCO)cc1`: the z-score is 0.571 in [1]; -3.42 (inactive) in test [2]; -0.0261 (inactive) in test [3]; 0.638 (inactive) in test [5]; 0.0728 (inactive) in test [6]; -0.217 (inactive) in [7]. Further, the values for the z-score in test [8] and in [9] were 0.511 (inactive) and 0.152, respectively. Also, the figures for the composite z-score in [4] and in [10] were -1.16 (inactive) and -0.111, respectively.
Consider `COCC(=C=CC[C@H](O)c1ccc(OCCO)cc1)C[C@H](O)COCc1ccccc1`, for which the z-score in test [1] is 0.993; in test [2], -1.49 (inactive); in test [3], 1.18 (inactive); in test [5], 0.33 (inactive); in [6] it was -1.3 (inactive); in [7], 0.979 (inactive). The figures for the z-score in test [8] and in test [9] were 0.921 (inactive) and 1.51, respectively. The results for the composite z-score in test [4] and in test [10] were -0.95 (inactive) and -0.0238, respectively.
In the case of `NC(=O)NCC#Cc1ccc2c(c1)[C@]1(C(=O)N2)[C@H](c2ccc(O)cc2)N2[C@H](c3ccccc3)[C@H](c3ccccc3)OC(=O)[C@H]2[C@@H]1C(=O)Nc1nc2ccccc2s1`, the z-score in [1] is 0.971; in test [2], 3.54 (inactive); in [3] it was 0.972 (inactive); in test [5], 4.48 (inactive); in [6], 5.85 (inactive); in [7], 1.04 (inactive). Further, the z-score was 1.19 (inactive) in test [8] and 0.388 in [9]. Besides, the figures for the composite z-score in test [4] and in test [10] were -0.579 (inactive) and 0.591, respectively.
Turning to `Cc1ccc(S[C@]2(C(=O)NCC(F)(F)F)CC(=O)N(Cc3ccccc3)[C@@H]2c2ccc(CO)cc2)cc1`, the z-score is -0.991 in test [1]; -0.185 (inactive) in [2]; 0.546 (inactive) in test [3]; -0.131 (inactive) in test [5]; -0.629 (inactive) in [6]; 0.163 (inactive) in test [7]. The z-score is -0.0965 (inactive) in test [8] and 0.342 in test [9]. In addition, the composite z-score in test [4] is -0.309 (inactive); in test [10], 0.4.
Turning to `O=C1O[C@@H](c2ccccc2)[C@@H](c2ccccc2)N2[C@@H](c3ccc(O)cc3)[C@]3(C(=O)Nc4ccc(C#CCCO)cc43)[C@@H](C(=O)Nc3nc4ccccc4s3)[C@H]12`, the z-score in [1] was 0.43; in [2] it was 0.442 (inactive); in test [3] it was 0.307 (inactive); in [5], 0.513 (inactive); in test [6], 0.948 (inactive); in test [7], -0.0791 (inactive). The figures for the z-score in test [8] and in test [9] were 0.282 (inactive) and 0.73, respectively. For the same compound, the composite z-score was -0.292 (inactive) in [4] and -0.0918 in test [10].
`C=C(COC)/C(=C/C[C@@H](OC(=O)c1ccncc1)c1ccc(CO)o1)c1cnc2ccccc2c1`: the z-score was 0.7 in test [1]; 0.705 (inactive) in [2]; 0.372 (inactive) in test [3]; 0.379 (inactive) in test [5]; 1.2 (inactive) in test [6]; 0.16 (inactive) in test [7]. The z-score in test [8] was 0.0648 (inactive); in test [9], 0.235. Also, the composite z-score in test [4] was -7.93 (inactive); in test [10], 0.641.
`COC(=O)Cn1c(C(=O)N2CCCC2)cc2c1C[C@H]1CN(C(=O)c3ccccc3)[C@@](Cc3ccc(F)cc3)(C(=O)OC)[C@@H]21`: the z-score was 0.716 in test [1]; 0.702 (inactive) in [2]; -1.35 (inactive) in test [3]; 0.756 (inactive) in test [5]; -1.54 (inactive) in [6]; -0.132 (inactive) in test [7]. In addition, the results for the z-score in [8] and in test [9] were -0.181 (inactive) and 0.303, respectively. The composite z-score in test [4] was -0.653 (inactive); in [10], 0.303.
